Measurements published in PubChem BioAssay (Tox21).
Several values for one entry are separate records, joined by “and”; a condition that tells them apart may be missing. Identical values can stand only once. Records with an inconclusive call do not appear. Where a call stands in place of a potency, no number is given. Some structures have more than one record in an assay (separate samples or runs), and their calls can disagree. Activity calls are given as the source filed them. Unless noted, the call rests on the fitted dose curve.

Assays:
[1] = qHTS assay to identify small molecule agonists of the sonic hedgehog signaling (Shh) pathway (AID 1259368);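 further: NIH/3T3-derived 3T3Gli1-Luc cells carrying a stable Gli1-driven firefly luciferase reporter; series mostly up to about 92 µM; nearly all actives have a fitted effect of over 15% in size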
In short: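 Read-out: firefly luciferase luminescence from a Gli1 response element reporter stably integrated in NIH/3T3-derived 3T3Gli1-Luc cells, measured 30 min at room temperature after reagent addition. Compound exposure lasted 24 hr at 37 C, 5% CO2.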

[2] = qHTS assay to identify small molecule antagonists of the sonic hedgehog signaling (Shh) pathway (AID 1259369); further: nearly all actives have a fitted effect of over 45% in size; further: potency means the concentration at half of the fitted maximal effect
In short: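 Luminescence readout: firefly Luc under Gli1 response element in 3T3Gli1-Luc cells (NIH/3T3 clone). Antagonist mode, stimulation by conditioned medium; compound exposure 24hr at 37 C, 5% CO2.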

[3] = target: Estrogen receptor beta (Homo sapiens) (UniProt Q92731); assay: qHTS assay to identify small molecule agonists of the estrogen receptor beta (ER-beta) signaling pathway (AID 1259377; active means well fitted activation curve with a large enough effect in the signal ratio in the repeat runs, not every such curve was filed as active; the % refers to the signal ratio; further: potency means the concentration at half of the fitted maximal effect)
Sequence of Estrogen receptor beta (Homo sapiens) (Q92731 whole entry, looked up): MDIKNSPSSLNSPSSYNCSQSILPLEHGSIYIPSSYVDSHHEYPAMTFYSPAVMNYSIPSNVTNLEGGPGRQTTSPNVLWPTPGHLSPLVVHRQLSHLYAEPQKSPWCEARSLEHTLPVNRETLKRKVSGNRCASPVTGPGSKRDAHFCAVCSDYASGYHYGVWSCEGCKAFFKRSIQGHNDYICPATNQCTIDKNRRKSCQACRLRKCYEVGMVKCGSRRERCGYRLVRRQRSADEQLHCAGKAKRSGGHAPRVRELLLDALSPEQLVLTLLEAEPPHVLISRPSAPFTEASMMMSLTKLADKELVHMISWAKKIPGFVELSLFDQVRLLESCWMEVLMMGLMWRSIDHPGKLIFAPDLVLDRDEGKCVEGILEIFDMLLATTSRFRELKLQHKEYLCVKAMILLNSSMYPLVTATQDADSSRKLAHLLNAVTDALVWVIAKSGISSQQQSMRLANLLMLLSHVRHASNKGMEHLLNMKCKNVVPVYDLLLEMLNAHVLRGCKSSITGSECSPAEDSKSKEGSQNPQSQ
In short: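 Measured by fluorescence intensity from a B/G FRET beta-lactamase substrate (2 h, room temperature) in ER-beta-UAS-bla HEK293T cells treated with DMSO-dissolved compounds for 16 hr at 37C and 5% CO2.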

[4] = target: Estrogen receptor beta (Homo sapiens) (UniProt Q92731); assay: qHTS assay to identify small molecule antagonists of the estrogen receptor beta (ER-beta) signaling pathway (AID 1259378; active means well fitted inhibition curve with a large enough effect in the signal ratio in the repeat runs, not every such curve was filed as active; the % refers to the signal ratio; further: potency means the concentration at half of the fitted maximal effect)
In short: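 ER-beta-UAS-bla HEK293T cells in 2% charcoal-stripped FBS medium treated with compound plus 1nM final 17-beta-estradiol for 16 hr at 37C. Beta-lactamase reporter read by FRET substrate fluorescence after 2 hours at room temperature.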

[5] = qHTS assay to identify small molecule agonists of the androgen receptor (AR) signaling pathway in the presence of an antagonist - cell viability counter screen (AID 1259379; active means well fitted curve in the direction sought with a large enough effect in the repeat runs; an effect the other way counts as inactive or inconclusive; further: nearly all actives have a fitted effect of over 25% in size; further: potency means the concentration at half of the fitted maximal effect)
In short: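 Viability counter screen: CellTiter-Fluor fluorescence, measured in the same wells as the luciferase read-out. MDA-kb2 cells, 3,000/well, with nilutamide at 3.0uM final and compounds at 15 concentrations, 16 hr at 37C, 0% CO2.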

[6] = qHTS assay to identify small molecule antagonists of the estrogen receptor beta (ER-beta) signaling pathway - cell viability counter screen (AID 1259382; active means well fitted curve in the direction sought with a large enough effect in the repeat runs; an effect the other way counts as inactive or inconclusive; further: series mostly up to about 92 µM; nearly all actives have a fitted effect of over 55% in size)
In short: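 Luminescent ATP read-out (CellTiter-Glo, 30 min, RT) taken in the same wells as the bla reporter assay. HEK293T ER-beta-UAS-bla cells in 2% charcoal-stripped FBS were exposed to compounds with 1nM E2 for 16 hr at 37C.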

[7] = target: Estrogen receptor (Homo sapiens) (UniProt P03372); assay: qHTS assay to identify small molecule agonists of the estrogen receptor alpha (ER-alpha) signaling pathway in the presence of an antagonist (AID 1259383); further: top concentration of the series differs between compounds; nearly all actives have a fitted effect of over 15% in size
Sequence of Estrogen receptor (Homo sapiens) (P03372 whole entry, looked up): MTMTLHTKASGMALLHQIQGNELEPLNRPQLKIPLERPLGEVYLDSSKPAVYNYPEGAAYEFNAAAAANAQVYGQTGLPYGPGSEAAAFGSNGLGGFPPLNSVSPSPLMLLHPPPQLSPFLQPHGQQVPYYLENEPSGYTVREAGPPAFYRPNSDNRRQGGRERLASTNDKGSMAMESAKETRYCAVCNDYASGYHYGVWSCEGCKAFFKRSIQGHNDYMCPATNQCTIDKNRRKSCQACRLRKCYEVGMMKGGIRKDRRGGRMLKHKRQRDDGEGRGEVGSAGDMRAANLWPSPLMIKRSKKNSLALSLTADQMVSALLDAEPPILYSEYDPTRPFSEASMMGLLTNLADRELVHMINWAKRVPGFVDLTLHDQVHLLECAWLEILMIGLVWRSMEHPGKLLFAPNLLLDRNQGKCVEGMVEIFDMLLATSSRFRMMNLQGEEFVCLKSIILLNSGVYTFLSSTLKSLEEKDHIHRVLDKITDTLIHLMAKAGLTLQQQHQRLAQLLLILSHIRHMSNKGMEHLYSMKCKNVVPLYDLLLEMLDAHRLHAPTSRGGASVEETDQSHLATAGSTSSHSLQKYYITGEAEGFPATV
In short: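 Luciferase luminescence (ONE-Glo, 30min at room temperature) measured in VM7Luc4E2 cells after 22hr compound exposure at 15 concentrations, with 10.0nM ICI-182,780 final present; cells express endogenous ER-alpha and carry four EREs upstream of luciferase.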

[8] = qHTS assay to identify small molecule agonists of the estrogen receptor alpha (ER-alpha) signaling pathway in the presence of an antagonist - cell viability counter screen (AID 1259386; active means well fitted curve in the direction sought with a large enough effect in the repeat runs; an effect the other way counts as inactive or inconclusive;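 further: cells exposed to compounds for 22 h at 37 °C before the viability read; nearly all actives have a fitted effect of over 30% in size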; further: potency means the concentration at half of the fitted maximal effect)
In short: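 Read-out: CellTiter-Fluor fluorescence after 1hr reagent incubation, measured in the same wells as the luciferase readout. VM7Luc4E2 cells were exposed to 15 compound concentrations with 10.0nM ICI-182,780 for 22hr at 37C.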

[9] = target: Progesterone receptor (Homo sapiens) (UniProt P06401); assay: qHTS assay to identify small molecule agonists of the progesterone receptor (PR) signaling pathway (AID 1346784); further: nearly all actives have a fitted effect of over 30% in size
Sequence of Progesterone receptor (Homo sapiens) (P06401 whole entry, looked up): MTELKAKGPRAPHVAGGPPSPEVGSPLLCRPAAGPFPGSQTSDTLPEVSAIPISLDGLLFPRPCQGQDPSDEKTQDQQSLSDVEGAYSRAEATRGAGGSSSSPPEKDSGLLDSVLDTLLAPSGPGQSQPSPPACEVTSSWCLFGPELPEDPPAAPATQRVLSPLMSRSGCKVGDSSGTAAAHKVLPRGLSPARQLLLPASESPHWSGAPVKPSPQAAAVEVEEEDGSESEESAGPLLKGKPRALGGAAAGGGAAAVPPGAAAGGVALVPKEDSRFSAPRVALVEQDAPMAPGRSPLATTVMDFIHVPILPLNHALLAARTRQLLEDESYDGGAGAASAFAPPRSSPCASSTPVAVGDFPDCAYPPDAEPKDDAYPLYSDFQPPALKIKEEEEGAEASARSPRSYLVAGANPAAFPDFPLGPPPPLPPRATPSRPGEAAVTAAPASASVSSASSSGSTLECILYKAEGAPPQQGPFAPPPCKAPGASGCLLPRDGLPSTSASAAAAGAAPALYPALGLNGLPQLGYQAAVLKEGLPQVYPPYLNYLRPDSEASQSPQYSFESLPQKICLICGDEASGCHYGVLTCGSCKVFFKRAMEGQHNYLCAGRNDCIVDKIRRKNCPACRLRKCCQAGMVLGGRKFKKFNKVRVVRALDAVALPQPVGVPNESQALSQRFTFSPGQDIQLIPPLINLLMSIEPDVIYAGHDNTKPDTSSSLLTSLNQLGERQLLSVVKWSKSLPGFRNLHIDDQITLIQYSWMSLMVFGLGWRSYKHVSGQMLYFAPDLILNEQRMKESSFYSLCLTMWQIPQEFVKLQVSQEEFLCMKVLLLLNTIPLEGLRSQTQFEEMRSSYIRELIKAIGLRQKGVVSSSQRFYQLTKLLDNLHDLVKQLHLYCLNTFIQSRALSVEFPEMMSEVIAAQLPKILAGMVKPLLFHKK
In short: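 The screen uses PR-UAS-bla HEK 293T cells in charcoal-stripped serum (2%). Compounds are applied for 16 hr at 37C after a 6 hr pre-incubation, and reporter activity is detected with a FRET beta-lactamase substrate after 2 hr at room temperature.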

[10] = target: Progesterone receptor (Homo sapiens) (UniProt P06401); assay: qHTS assay to identify small molecule antagonists of the progesterone receptor (PR) signaling pathway (AID 1346795; active means well fitted inhibition curve with a large enough effect in the signal ratio in the repeat runs, not every such curve was filed as active; the % refers to the signal ratio; further: potency means the concentration at half of the fitted maximal effect)
In short: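 After 6 hr plating at 37C in 2% stripped-serum medium, PR-UAS-bla HEK293T cells got compounds, then 1 nM R5020. Sixteen hours later, LiveBLAzer substrate was applied for 2 hr at room temperature and fluorescence was recorded.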

[11] = qHTS assay to identify small molecule antagonists of the progesterone receptor (PR) signaling pathway - cell viability counter screen (AID 1346798; active means well fitted curve in the direction sought with a large enough effect in the repeat runs; an effect the other way counts as inactive or inconclusive; further: series mostly up to about 92 µM; nearly all actives have a fitted effect of over 50% in size)
In short: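 Viability was determined by ATP-based luminescence (CellTiter-Glo) in PR-UAS-bla HEK293T cells cultured in 2% charcoal-stripped serum and incubated 16 hr with compounds under R5020 stimulation.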

[12] = qHTS assay to identify small molecule agonists of the progesterone receptor (PR) signaling pathway - cell viability counter screen (AID 1346799); further: nearly all actives have a fitted effect of over 45% in size; further: potency means the concentration at half of the fitted maximal effect
In short: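 Viability was scored by ATP luminescence (CellTiter-Glo, 30 min, room temperature) in the same wells used for the reporter readout, after 16 hr compound exposure of PR-UAS-bla HEK293T cells.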

[13] = qHTS assay to identify small molecule agonists of the TGF-beta/Smad signaling pathway - cell viability counter screen (AID 1346829; active means well fitted curve in the direction sought with a large enough effect in the repeat runs; an effect the other way counts as inactive or inconclusive; further: top concentration of the series differs between compounds; nearly all actives have a fitted effect of over 45% in size)
In short: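 Same-well cytotoxicity: CellTiter-Glo added after the 2 hr room-temperature beta-lactamase substrate step, luminescence measured 30 min later; cells had 5 hr of compound at 37 C.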

[14] = qHTS assay to identify small molecule agonists of the TGF-beta/Smad signaling pathway (AID 1346859; active means well fitted activation curve with a large enough effect in the signal ratio in the repeat runs, not every such curve was filed as active; the % refers to the signal ratio; further: series mostly up to about 77 µM)
In short: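 Dual-wavelength fluorescence (460/530 nm emission) quantified beta-lactamase expression under the Smad binding element in HEK 293T cells following 5 hr compound treatment at 37 C.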

[15] = qHTS assay to identify small molecule agonists of the estrogen receptor beta (ER-beta) signaling pathway - cell viability counter screen (AID 1259380; active means well fitted curve in the direction sought with a large enough effect in the repeat runs; an effect the other way counts as inactive or inconclusive; further: nearly all actives have a fitted effect of over 30% in size)
In short: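 Luminescence read-out (CellTiter-Glo, 30 min, room temp) taken in the same wells as the beta-lactamase reporter assay; ER-beta-UAS-bla HEK293T cells exposed to DMSO-dissolved compounds for 16 hr at 37C in 2% charcoal-stripped FBS medium.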

[16] = target: Androgen receptor (Homo sapiens) (UniProt P10275); assay: qHTS assay to identify small molecule agonists of the androgen receptor (AR) signaling pathway in the presence of an antagonist (AID 1259381); further: nearly all actives have a fitted effect of over 15% in size
Sequence of Androgen receptor (Homo sapiens) (P10275 whole entry, looked up): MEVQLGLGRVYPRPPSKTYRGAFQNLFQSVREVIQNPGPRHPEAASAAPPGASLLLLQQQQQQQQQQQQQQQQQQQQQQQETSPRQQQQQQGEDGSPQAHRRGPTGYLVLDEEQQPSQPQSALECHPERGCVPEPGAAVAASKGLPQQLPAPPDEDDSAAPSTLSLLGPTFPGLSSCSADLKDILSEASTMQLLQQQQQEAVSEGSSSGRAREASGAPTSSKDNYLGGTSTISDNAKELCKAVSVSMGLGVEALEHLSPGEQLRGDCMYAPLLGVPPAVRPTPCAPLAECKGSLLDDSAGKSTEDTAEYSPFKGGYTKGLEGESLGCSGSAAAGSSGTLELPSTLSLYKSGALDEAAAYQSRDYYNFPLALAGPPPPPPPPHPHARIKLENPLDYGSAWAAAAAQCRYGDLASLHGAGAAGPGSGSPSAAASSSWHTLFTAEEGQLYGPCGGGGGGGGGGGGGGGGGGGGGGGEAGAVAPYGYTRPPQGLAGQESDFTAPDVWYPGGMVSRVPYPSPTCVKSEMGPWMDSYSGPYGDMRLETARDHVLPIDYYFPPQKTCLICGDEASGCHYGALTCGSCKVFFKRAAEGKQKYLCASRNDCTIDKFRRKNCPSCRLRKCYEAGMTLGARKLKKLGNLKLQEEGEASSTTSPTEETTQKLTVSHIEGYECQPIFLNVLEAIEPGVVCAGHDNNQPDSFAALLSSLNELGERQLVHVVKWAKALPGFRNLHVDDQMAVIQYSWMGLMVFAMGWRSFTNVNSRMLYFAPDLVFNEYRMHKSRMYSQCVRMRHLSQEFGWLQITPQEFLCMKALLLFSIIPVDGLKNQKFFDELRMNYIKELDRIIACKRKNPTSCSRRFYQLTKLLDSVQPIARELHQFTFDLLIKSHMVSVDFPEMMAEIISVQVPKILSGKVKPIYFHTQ
In short: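 Luciferase read-out (ONE-Glo, 30min room temperature) in MDA-kb2 MMTV-reporter cells; agonist mode run in presence of AR antagonist nilutamide, 3.0uM final. Compounds tested as 15-point series, 16hr exposure at 37C, 0% CO2.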

[17] = qHTS assay to identify small molecule antagonists of the TGF-beta/Smad signaling pathway - cell viability counter screen (AID 1346824; active means well fitted curve in the direction sought with a large enough effect in the repeat runs; an effect the other way counts as inactive or inconclusive; further: nearly all actives have a fitted effect of over 50% in size)
In short: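 SBE-bla HEK 293T cells, incubated overnight, then compound plus 0.25 ng/mL TGF-beta1 (stock added) for 5 hr at 37 C. Viability was read in the same wells by CellTiter-Glo luminescence after 30 min at room temperature.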

[18] = target: Thyrotropin-releasing hormone receptor (Homo sapiens) (UniProt P34981); assay: qHTS assay to identify small molecule antagonists of the thyrotropin-releasing hormone receptor (TRHR) signaling pathway (AID 1346877; active means well fitted inhibition curve with a large enough effect in the repeat runs, not every such curve was filed as active; further: series mostly up to about 51 µM)
Sequence of Thyrotropin-releasing hormone receptor (Homo sapiens) (P34981 whole entry, looked up): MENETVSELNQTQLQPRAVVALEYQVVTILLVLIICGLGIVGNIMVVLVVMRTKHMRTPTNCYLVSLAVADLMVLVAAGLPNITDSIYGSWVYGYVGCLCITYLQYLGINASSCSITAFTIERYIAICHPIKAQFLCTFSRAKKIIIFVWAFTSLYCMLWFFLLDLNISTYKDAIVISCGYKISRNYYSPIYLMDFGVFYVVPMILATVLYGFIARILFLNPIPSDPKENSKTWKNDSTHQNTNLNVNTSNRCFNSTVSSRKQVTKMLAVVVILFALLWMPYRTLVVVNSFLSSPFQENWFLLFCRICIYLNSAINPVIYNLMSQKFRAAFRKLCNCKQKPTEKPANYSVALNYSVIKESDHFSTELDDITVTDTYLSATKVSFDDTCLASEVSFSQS
In short: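 HEK293/TRHR cells, 18 h, 37 °C; Ca2+ dye 2 h; cpd 5 min RT; TRH 1 nM final; fluorescence read 3 min, 1 s intervals; 15 concs, triplicate.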

[19] = qHTS assay to identify small molecule agonists or antagonists of the thyroid stimulating hormone receptor (TSHR) signaling pathway - wild type cell line counter screen (AID 1259384)
In short: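 Wild-type Hek293 cells, 800/well, 18 h at 37C, then compound with Ro20-1724 for 30 min RT. cAMP by HTRF (cAMP-d2/anti-cAMP cryptate), 1 h RT, fluorescence read. 15 concentrations, triplicates.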

[20] = target: Thyrotropin receptor (Homo sapiens) (UniProt P16473); assay: qHTS assay to identify small molecule antagonists of the thyroid stimulating hormone receptor (TSHR) signaling pathway (AID 1259385); further: nearly all actives have a fitted effect of over 20% in size
Sequence of Thyrotropin receptor (Homo sapiens) (P16473 whole entry, looked up): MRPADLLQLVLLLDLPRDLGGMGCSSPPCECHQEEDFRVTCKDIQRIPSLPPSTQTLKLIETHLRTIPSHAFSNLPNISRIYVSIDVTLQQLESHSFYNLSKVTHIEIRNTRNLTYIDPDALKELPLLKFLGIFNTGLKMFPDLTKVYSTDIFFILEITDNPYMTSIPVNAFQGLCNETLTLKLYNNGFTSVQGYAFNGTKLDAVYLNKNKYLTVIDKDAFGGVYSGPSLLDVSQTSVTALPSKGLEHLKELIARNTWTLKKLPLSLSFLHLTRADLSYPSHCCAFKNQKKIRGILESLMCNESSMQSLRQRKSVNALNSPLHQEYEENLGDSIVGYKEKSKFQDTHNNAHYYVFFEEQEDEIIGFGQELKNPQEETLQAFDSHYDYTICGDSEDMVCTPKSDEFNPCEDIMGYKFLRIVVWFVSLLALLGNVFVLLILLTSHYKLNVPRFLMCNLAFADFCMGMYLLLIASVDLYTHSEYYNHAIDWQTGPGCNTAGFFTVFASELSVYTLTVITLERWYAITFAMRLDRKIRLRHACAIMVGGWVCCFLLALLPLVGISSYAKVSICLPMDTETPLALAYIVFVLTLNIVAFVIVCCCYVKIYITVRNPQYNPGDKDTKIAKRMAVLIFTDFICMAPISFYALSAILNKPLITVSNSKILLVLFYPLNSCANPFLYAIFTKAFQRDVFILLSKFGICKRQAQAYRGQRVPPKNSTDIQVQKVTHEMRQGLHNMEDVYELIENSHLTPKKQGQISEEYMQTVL
In short: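 TSHR-HEK293 cells (800/well) plated 18 h, then compounds with Ro20-1724 and TSH at 1.5 ng/mL final, 30 min at room temperature. cAMP quantified by HTRF (cAMP-d2/anti-cAMP-cryptate, 1 h); 15 concentrations in triplicate.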

Row | SMILES | outcome [1] | Potency [2] | Potency [3] | Potency [4] | Potency [5] | Potency [6] | Potency [7] | Potency [8] | Potency [9] | Potency [10] | Potency [11] | Potency [12] | Potency [13] | outcome [14] | Potency [15] | Potency [16] | Potency [17] | outcome [18] | outcome [19] | outcome [20]
1 | Clc1cc(Cl)c(Cl)cc1Cl | inactive | inactive | inactive | inactive | inactive | inactive | inactive | inactive | inactive | inactive | inactive | inactive | inactive | inactive |  |  |  |  |  | 
2 | Cn1c([N+](=O)[O-])cnc1COC(N)=O | inactive | inactive | inactive | inactive | inactive | inactive | inactive | inactive | inactive | inactive | inactive | inactive | inactive | inactive |  |  |  |  |  | 
3 | O=C1CCCCC1 | inactive |  | inactive | inactive | inactive | inactive | inactive | inactive | inactive | inactive | inactive | inactive | inactive | inactive | inactive | inactive | inactive | inactive |  | 
4 | CCCCOCCOCCOC(=O)CCCCC(=O)OCCOCCOCCCC | inactive | inactive | inactive | inactive | inactive | inactive | inactive | inactive | inactive | inactive | inactive | inactive | inactive | inactive |  |  |  | inactive | inactive | inactive
5 | C=C(C)C(=O)OCCCCCCCCCCCC | inactive |  | inactive | inactive | inactive | inactive | inactive | inactive | inactive | inactive | inactive | inactive | inactive | inactive | inactive |  | inactive | inactive | inactive | inactive
6 | CCCCOCCO | inactive | inactive |  |  | inactive | inactive | inactive | inactive | inactive | inactive | inactive | inactive | inactive | inactive | inactive |  | inactive | inactive | inactive | inactive
7 | CCCCCCOC(C)=O | inactive | inactive |  |  | inactive | inactive | inactive | inactive | inactive | inactive |  | inactive and 8.63 µM (active) | inactive | inactive |  |  | inactive |  | inactive | inactive
8 | CNC[C@H](O)[C@@H](O)[C@H](O)[C@H](O)CO | inactive | inactive | inactive | inactive | inactive | inactive |  | inactive | inactive | inactive | inactive | inactive | inactive | inactive |  |  |  | inactive | inactive | inactive
9 | CCOC(=O)/C=C\C(=O)OCC | inactive | inactive |  |  | inactive | inactive | inactive | inactive | inactive | inactive | inactive | inactive | inactive | inactive | inactive |  | inactive | inactive | inactive | inactive
10 | O=S(=O)(Oc1ccc(Cl)cc1Cl)c1ccccc1 | inactive | inactive |  |  | inactive | inactive | inactive | inactive | inactive | 8.78 µM (active) and 12.2 µM (active) | inactive | inactive | inactive | inactive | inactive |  | inactive |  | inactive | inactive
11 | Cc1cc(O)c2c(c1)C(=O)c1cc(O)cc(O)c1C2=O | inactive | 34.4 µM (active) | 4.86 µM (active) |  | 26.7 µM (active) and 30.6 µM (active) | inactive |  | 15.4 µM (active) | inactive | 29.9 µM (active) and 27.3 µM (active) | inactive | inactive | inactive |  |  |  | inactive | inactive | inactive | inactive
12 | CC1CC(OC(=O)c2ccccc2O)CC(C)(C)C1 (stereo unspecified) | inactive | 27 µM (active) and inactive |  |  | inactive | inactive |  | inactive | inactive |  | inactive | inactive | inactive | inactive | inactive |  |  | inactive | inactive | inactive
13 | O=C(Oc1ccccc1)c1ccc(O)cc1 | inactive | inactive |  | 48.9 µM (active) | inactive | inactive |  | inactive | inactive | 61.1 µM (active) | inactive | inactive | inactive | inactive | inactive |  | inactive | inactive | inactive | inactive
